SARS 3CLpro inh: SARS-CoV 3CLpro protease inhibition; recombinant SARS-CoV 3CLpro, quenched FRET peptide cleavage; P0C6X7; 290,000 tested, 0.14% active; inhibition, % at 6 µM; in the data active = inhibition above about 12%
Mtb FBA inh: inhibits M. tuberculosis FBA enzyme | AID 588726 | 360,000 tested, 2.3% active | inhibition, % at 1 µM | P9WQA3 | purified M. tuberculosis FBA, fluorescence read-out
Target sequence (P9WQA3 whole entry, looked up): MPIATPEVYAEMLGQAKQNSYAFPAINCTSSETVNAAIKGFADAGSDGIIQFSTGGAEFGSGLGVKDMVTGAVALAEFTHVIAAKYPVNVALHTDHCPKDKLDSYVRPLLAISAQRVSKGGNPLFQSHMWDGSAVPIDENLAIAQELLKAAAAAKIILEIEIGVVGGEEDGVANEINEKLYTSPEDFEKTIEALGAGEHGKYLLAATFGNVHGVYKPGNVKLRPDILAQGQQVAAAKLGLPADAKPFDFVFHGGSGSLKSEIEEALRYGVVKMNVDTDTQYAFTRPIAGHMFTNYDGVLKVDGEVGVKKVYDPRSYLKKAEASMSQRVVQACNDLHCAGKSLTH
Vc quorum ag: inducers of Vibrio cholerae quorum light production without autoinducers | V. cholerae BH1578 lux reporter, luminescence, 6 h | 350,000 tested, 0.16% active | activation, % at 18.7 µM; in the data active = activation mostly above about 9.7%, no sharp cut-off
PrPC TRFRET: cell surface PrPC inhibition, primary TR-FRET screen. inhibition, % at 13.8 µM. AID 720596. P04156. 370,000 tested, 0.43% active. TR-FRET read-out; in the data active = inhibition above about 24%
GDH-TPI counter-1: counter-screen for M. tuberculosis FBA inhibitors: GDH-TPI coupled enzymes; inhibition, % at 4.8 µM; 360,000 tested, 1.2% active; GDH-TPI coupled enzyme counterscreen, NADH absorbance; in the data active = inhibition above about 30%
Mtb FBA inh conf: Mtb FBA inhibition, confirmed | AID 651616 | purified M. tuberculosis FBA, fluorescence read-out | shares compounds with Mtb FBA inh | 5,600 tested, 78% active | inhibition, % at 1 µM
GDH-TPI counter-2: GDH-TPI inhibition counter-screen for FBA inhibitors; shares compounds with Mtb FBA inh; GDH-TPI coupled enzyme counterscreen, fluorescence; inhibition, % at 1 µM; 5,600 tested, 81% active; in the data active = inhibition above about 10%
GDH-TPI DR: GDH-TPI dose response counter-screen for Mtb FBA; shares compounds with Mtb FBA inh; GDH-TPI coupled enzyme assay, fluorescence, artifact counterscreen; IC50, µM; 170 tested, 79% active; call rule not given here
Hits are given with their value; - = inactive; . = no result given; + = active, no number. Shown are actives, neighbours in structure and some others; about 3.9% of the full set was active somewhere. Cut-off read from the data, not from the text of the source, unless noted: active = inhibition above about 27%; inactive = the rest.

SMILES	SARS 3CLpro inh	Mtb FBA inh	Vc quorum ag	PrPC TRFRET	GDH-TPI counter-1	Mtb FBA inh conf	GDH-TPI counter-2	others
Cc1cc(=O)oc2c(C)c(OCC(=O)N3CCC(C(=O)O)(c4ccccc4)CC3)ccc12	-	35	-	-	-	-	-
CCOC(=O)CCCSc1nnc(CCCCCN2C(=O)c3cccc4cccc(c34)C2=O)o1	-	-	-	-	-	.	.
O=C1CCC(C(=O)OCC(=O)c2ccccc2)N1 (centres undefined)	-	-	-	-	-	.	.
Cc1cc(=O)oc2cc(OCCCC[n+]3ccccc3)ccc12	-	34.6	-	-	-	168.6	+
COc1ccc(C(C#N)N2CCOCC2)cc1 (centres undefined)	-	-	-	-	-	.	.
CC(C)c1nc2oc3c(=O)[nH]cnc3c2c2c1COC(C)(C)C2	-	44	-	-	-	196	182
CCOC(=O)CCCCCN1C(=O)c2cccc3cccc(c23)C1=O	-	28	-	-	-	113	67
COc1cccc(CN(C)CCCn2cnc(C(=O)Nc3ccc(C)c(C)c3)n2)c1	.	-	-	-	-	.	.
O=C(COC(=O)c1ccccc1NCCO)NCCC1=CCCCC1	.	63	-	-	-	175	130
CC1=NN(CCc2ccccn2)C(=O)CC1	.	-	-	-	-	.	.
Cc1ccc(C(=O)NC2CCN(S(=O)(=O)c3ccccc3F)CC2)cc1	-	-	-	-	-	.	.
CCCCC(=O)Nc1cc2nn(-c3ccc(OC)cc3)nc2cc1C	-	27	-	-	-	151	121
Cc1nc(-c2ccc(S(=O)(=O)Nc3cccc(S(N)(=O)=O)c3)s2)cs1	-	-	-	-	-	.	.
CCOC(=O)c1cc(-c2ccc(C)cc2)nc2nc(SC)[nH]c(=O)c12	-	39.9	-	-	-	150.6	158.8
COc1ccc(-c2nc(C#N)c(NCCc3ccccc3)o2)cc1OC	-	102	-	-	-	+	+
O=C(Cc1ccc(NC(=O)C2CCCN(C(=O)C3CC3)C2)cc1)Nc1cccc(C(=O)N2CCCCC2)c1 (centres undefined)	.	-	-	-	-	.	.
COc1ccc(Cc2cnc(N)s2)cc1	-	-	-	-	-	.	.
Cc1cc(OCC(=O)NCCc2ccc(S(N)(=O)=O)cc2)c2c(C)c(C)c(=O)oc2c1	-	65	-	-	-	-	-	GDH-TPI DR=2
Cc1cc(C)n(-c2nncn2/N=C/c2ccccc2F)n1	-	-	.	-	-	.	.
O=C1c2cccc3cccc(c23)C(=O)N1CCO	.	51	-	-	33	158	162
Cc1cc(C(=O)Nc2ccc3c(c2)OCO3)no1	-	-	-	-	-	.	.
O=C(OCc1cn(Cc2ccc(F)cc2F)nn1)N1CCOCC1	.	.	.	-	.	.	.
O=C(Oc1cncc(Cl)c1)c1ccco1	-	33	-	-	-	57	62
O=C(c1ccc(F)cc1)N1CCN(c2ccc(N3CCOCC3)nn2)CC1	-	-	-	-	-	.	.
CCOC(=O)c1[nH]c2ccc(OC)cc2c1NC(=O)CCN1CCCC(C)C1 (centres undefined)	-	35	-	-	-	+	+
SMILES	SARS 3CLpro inh	Mtb FBA inh	Vc quorum ag	PrPC TRFRET	GDH-TPI counter-1	Mtb FBA inh conf	GDH-TPI counter-2	others
Cc1cc(OCC(=O)N[C@@H](CSCc2ccccc2)C(=O)O)c2c(C)c(C)c(=O)oc2c1	-	62	-	-	-	78	68
Cc1ccc(F)cc1NC(=O)COC(=O)C1CCN(c2ccc(C(F)(F)F)cn2)CC1	.	-	-	-	-	.	.
COc1cc(CN2CCNC(=O)C2CC(=O)NC2CCC2)cc(OC)c1 (centres undefined)	-	-	-	-	-	.	.
COCCCN1CN(S(=O)(=O)c2ccc(C)cc2C)c2nc3ccccc3nc21	-	28	-	-	32	71	69
CN(C)c1ccc(C2C=C(c3ccc(Cl)cc3OC(F)F)Nc3ncnn32)cc1 (centres undefined)	.	-	.	-	-	.	.
COc1cccc2oc3ccc(C#Cc4ccccn4)cc3c(=O)c12	-	86	-	-	-	99	83
O=C(COC(=O)c1ccccc1Br)NCC1CCCCC1	.	-	-	-	-	.	.
Cc1nc2c(-c3ccc(Cl)cc3)c(C)[nH]n2c(=O)c1Cc1ccccc1	-	39.0	-	-	-	-	-
O=C(Nc1nnc(-c2ccco2)s1)c1ccccc1	-	-	-	-	-	.	.
Cc1ccc(Cn2c(SCCN3CCCCC3)nc3c2c(=O)n(C)c(=O)n3C)cc1	-	63	-	-	-	-	11
COc1ccc(Cn2cc(Cn3c4ccccc4c(=O)n3C(C)C)nn2)cc1	.	105	.	-	.	77	55
O=S1(=O)c2ccc(N3CCSCC3)cc2Oc2ccccc2CN1Cc1cn(Cc2cccc(C(F)(F)F)c2)nn1	.	.	.	-	.	.	.
COCCNC(=S)N/N=C/c1ccc(N2CCOCC2)cc1	-	46.1	-	-	31.1	+	+
CN(Cc1nc2ccccc2c(=O)[nH]1)C(=O)c1ccc(S(=O)(=O)N(C)C)cc1	-	-	-	-	-	.	.
Clc1cccc(-c2ccc(-c3nc4ccccn4c3NCc3ccccc3)cc2)c1	.	40.2	-	-	-	151.7	116.7
CN(Cc1cnccn1)C(=O)CC1C(=O)NCCN1Cc1cccc(Oc2ccccc2)c1 (centres undefined)	-	28.4	-	-	-	85.5	77.1
COCCNC(=O)/C(C#N)=C/c1c(N2CCN(c3ccc(OC)cc3)CC2)nc2c(C)cccn2c1=O	-	80	-	-	-	73	58
CN[C@H]1C[C@H]2c3[nH]c4ccc(-c5cccc(C)c5)cc4c3CCN2C[C@H]1[C@H](C)O	.	-	-	-	-	.	.
O=C(/C=C/c1cn(-c2ccccc2)nc1-c1cccs1)NCCN1CCOCC1	-	46	-	-	-	143	87
CCCn1c(SCC(=O)N(CC)c2c(N)n(Cc3ccccc3)c(=O)[nH]c2=O)nnc1-c1ccncc1	.	-	-	-	-	.	.
Nc1c(S(=O)(=O)c2cccs2)c2nc3ccccc3nc2n1Cc1ccccc1	-	54.4	-	-	-	-	-
COc1ccc(NC(=O)C2c3ccccc3OCC(=O)N2C2CC2)cc1 (centres undefined)	.	.	.	-	.	.	.
CC[C@]12c3[nH]c4ccc(OC)cc4c3CCN1C(=O)C(CC(=O)NC(C)(C)C)C[C@@H]2C(=O)N1CCN(C(=O)c2ccco2)CC1 (some centres undefined)	.	-	-	-	-	.	.
CCn1c2ccccc2c2cc(/C=N/n3c(C)nnc3C)ccc21	-	40	-	-	-	62	48
CCOc1ccc(-c2nnc(-c3ccccc3)o2)cc1	-	91	-	-	-	88	74
CCN1CCN(Cc2c(O)ccc3c(=O)c(-c4ccc(OC)c(OC)c4)c(C)oc23)CC1	-	41.2	-	-	-	62.3	50.6
CCc1cc(=O)oc2cc(C)cc(OCC(=O)N3CCC(C(=O)O)(c4ccccc4)CC3)c12	-	88	-	-	-	-	-
NC(=NCCc1ccccc1)NC(=O)c1cc(Cl)ccc1O	.	46	-	-	-	90	77

Source: PubChem (several laboratories)
